GLP-1R inv ag: acts as inverse agonist at human GLP-1 receptor; P43220; HEK293 GLP-1R CRE-luciferase, luminescence, 24 h; GLP-1R form is constitutively active; Potency, µM (doses to about 38.3 µM), most hits filed as inhibitors; 410,000 tested, 1.6% active; also: nearly all actives have a fitted effect of over 55% in size
Target sequence (P43220 whole entry, looked up): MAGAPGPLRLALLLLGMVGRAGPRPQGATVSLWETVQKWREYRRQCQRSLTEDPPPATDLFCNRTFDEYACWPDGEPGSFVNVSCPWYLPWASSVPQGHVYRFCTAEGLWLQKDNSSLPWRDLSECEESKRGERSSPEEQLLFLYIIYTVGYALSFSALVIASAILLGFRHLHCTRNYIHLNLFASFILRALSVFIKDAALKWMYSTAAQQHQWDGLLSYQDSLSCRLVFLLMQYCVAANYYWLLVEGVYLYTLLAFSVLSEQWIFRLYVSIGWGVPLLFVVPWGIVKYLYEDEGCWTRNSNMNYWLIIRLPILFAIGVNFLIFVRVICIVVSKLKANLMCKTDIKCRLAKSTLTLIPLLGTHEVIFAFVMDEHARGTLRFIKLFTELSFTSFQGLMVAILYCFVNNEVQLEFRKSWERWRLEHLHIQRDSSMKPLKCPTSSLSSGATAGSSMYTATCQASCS
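HEK293 cells stably co-expressing a cAMP-responsive luciferase reporter and constitutively active GLP-1R were seeded, incubated 12 h, then exposed to compounds for 24 h at 37 C. Luminescence was read 12 min after detection reagent; inverse agonists lower signal.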
HEK293 tox: cytotoxicity in counter-screen for GLP-1R inverse agonists | HEK293 cAMP-luciferase reporter cells, luminescence, 24 h | Potency, µM (series often up to 38.3 µM), usual class: inhibitors | 410,000 tested, 0.13% active;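 also: loss of luciferase light is scored as toxicity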
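Quantitative HTS format, 1536 wells, 200 cells/uL seeded. Compounds: 23 nL, 24 h, 37 °C. Detection: luciferase reagent, luminescence at 12 min RT; decreased signal taken as cytotoxic.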
ClpP mod: qHTS Assay for Activators of ClpP. ATP-dependent Clp protease proteolytic subunit (Bacillus subtilis (strain 168)), P80244. purified B. subtilis ClpP, FRET peptide cleavage, 20 min. Potency, µM (series often up to 57.5 µM). 340,000 tested, 1.9% active. AID 651965, 2013; active = well fitted falling curve with a large enough effect; inconclusive = small, poorly fitted or top-dose-only effect; inactive = no such curve, though single readings can be large or run the other way; also: the source files actives as falling curves though it sought activators and does not explain the sign; nearly all actives have a fitted effect of over 65% in size
Target sequence (P80244 whole entry, looked up): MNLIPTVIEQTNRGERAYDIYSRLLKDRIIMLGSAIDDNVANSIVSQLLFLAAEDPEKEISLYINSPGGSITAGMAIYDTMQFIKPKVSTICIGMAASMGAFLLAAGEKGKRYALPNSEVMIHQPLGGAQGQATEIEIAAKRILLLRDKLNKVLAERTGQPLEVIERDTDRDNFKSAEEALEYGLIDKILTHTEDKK
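Purified B. subtilis ClpP, 10 microg/mL final in Tris/HCl pH8 with KCl, BSA, glycerol and Tween-20, cleaved an Abz/nitrotyrosine-quenched decapeptide. Fluorescence (ex 320, em 430) was read at 0 and 20 min at room temperature. Delta was normalized to 5.8 microM ADEP and DMSO/no-enzyme controls.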
GLP-1R agonist: agonists of human GLP-1 receptor. AID 624172. HEK293 GLP-1R CRE-luciferase, luminescence, 4-6 h; cells express a hypersensitive GLP-1R form. Potency, µM (titrated, usually from 45.6 µM), most hits filed as activators. 380,000 tested, 0.007% active. P43220
Each line names hits and unclear results; the compound was inactive in the other large screens; ! = a repeat was not active. Shown are actives, neighbours in structure and some others; about 3.2% of the full set was active somewhere. Unless noted, calls follow the shape of the dose curve; as a rule, active = well fitted curve in the direction sought with a large enough effect; inconclusive = small, poorly fitted or top-dose-only effect, or another doubt; inactive = no such curve, though single readings can be large; an effect the other way counts as inactive or inconclusive.

CCOc1ccc2oc(C(=O)O)c(C)c2c1	none (no result: ClpP mod)
CC(C)n1cc(-c2ccc(Cl)cc2)cc(C#N)c1=O	GLP-1R inv ag inconclusive, ClpP mod 32µM
CC(=O)N1c2ccccc2C(=O)OC1c1cccnc1 (centres undefined)	ClpP mod 28µM
CCc1ccc(-n2c(CCC(=O)O)ccc2-c2cccs2)cc1	none (no result: GLP-1R agonist)
Cc1cccc(N2CCN(S(=O)(=O)c3ccc(-c4cnc(C5CC5)o4)cc3)CC2)c1C	GLP-1R inv ag 11µM (no result: GLP-1R agonist)
CCCOC(=O)CSc1nnc2ccc3ccccc3n12	none (no result: GLP-1R agonist)
Cn1c(CNC(=O)c2ccccc2F)nnc1SCC(=O)N1CCN(c2ccccc2)CC1	none (no result: ClpP mod)
Cc1ccccc1OCc1nc(-c2ccc(NC(=O)c3ccco3)cc2)no1	GLP-1R inv ag inconclusive, HEK293 tox inconclusive, ClpP mod 28µM
NC(=S)NN=C1c2ccccc2-c2c(F)c(F)c(F)c(F)c21	GLP-1R inv ag inconclusive, HEK293 tox 11µM, ClpP mod inconclusive
CCOc1ccc(-c2nc(SCC(=O)Nc3cc(F)ccc3F)n3[nH]c(=O)cc3n2)cc1	none (no result: GLP-1R agonist)
CCCn1c(-c2ccc(OC)cc2)nc2nc3ccccc3nc21	ClpP mod 28µM
CC(C)(C)n1nnnc1C(c1ccc(C(F)(F)F)cc1)N(Cc1ccc(F)cc1)Cc1ccco1 (centres undefined)	GLP-1R inv ag inconclusive
c1ccc2c3c([nH]c2c1)-c1[nH]ncc1CC3	ClpP mod 13µM
CCOC(=O)c1cc(C#N)c(N2CCCC2)nc1-c1ccccc1	GLP-1R inv ag inconclusive, ClpP mod 28µM
COc1ccc2nc(C)cc(Nc3ccc(C(=O)O)cc3)c2c1	none
CN(Cc1ccccc1)C(=O)c1c[nH]c2ccc(S(=O)(=O)N3CCOCC3)cc2c1=O	ClpP mod 32µM
CCN1CCN(c2ncc3c(n2)CCN(Cc2ccc(C)s2)C3)CC1	GLP-1R inv ag inconclusive (no result: GLP-1R agonist)
COc1ccc(-c2nc(C#N)c(NCc3ccccc3Cl)o2)cc1OC	ClpP mod inconclusive
CC1CCC(C(C)C)C(OC(=O)Cn2c(-c3ccc(Cl)cc3)[n+](C)c3ccccc32)C1 (centres undefined)	GLP-1R inv ag 10µM, HEK293 tox 10µM
CCCCn1c(=NC(=O)c2ccc3c(c2)OCO3)c(C#N)cc2c(=O)n3cccc(C)c3nc21	ClpP mod 32µM
CSc1ccc(-c2nc(CSCC(=O)NCCCN3CCOCC3)c(C)o2)cc1	ClpP mod 35µM
CCOC(=O)c1nn2c(C(F)(F)F)cc(-c3ccc(C)cc3)nc2c1Cl	none (no result: GLP-1R agonist)
Cc1ccc(C(=O)c2sc(Nc3ccc(F)cc3)nc2N)c(C)c1	GLP-1R inv ag 5µM (no result: GLP-1R agonist)
CCOc1ccc2c(C)nc(NC3=NC(C)(C)C=C(C)N3)nc2c1	GLP-1R inv ag inconclusive, ClpP mod 4µM
Cc1ccc(C)c(N2CCN(C(=O)CCCN3C(=S)NC(C)(C)CC3C)CC2)c1 (centres undefined)	GLP-1R inv ag 11µM, HEK293 tox inconclusive, ClpP mod inconclusive
COc1cccc(CNC(=O)CCc2cn(Cc3ccccc3Cl)c3ccccc23)c1	GLP-1R inv ag inconclusive (no result: GLP-1R agonist)
COc1cccc(/C=C/C(=O)OCC(=O)c2c(N)n(C)c(=O)n(C)c2=O)c1	ClpP mod 25µM
Clc1ccc(C2=C3CCCCn4c(-c5ccccc5)c[n+](c43)C2)cc1	GLP-1R inv ag inconclusive, ClpP mod 10µM
Cc1ccc(OCc2nnc(SCC(=O)Nc3ccccc3C(C)C)o2)cc1	none (no result: GLP-1R agonist)
CCOc1ccc(NC(=S)N2CCc3cc(OC)c(OC)cc3C2COc2ccc3c(C)cc(=O)oc3c2)cc1 (centres undefined)	ClpP mod 8.9µM
COc1ccc(N(CC(=O)Nc2cc(Cl)ccc2C)S(=O)(=O)c2c(C)n[nH]c2C)cc1	GLP-1R inv ag 4.47µM, HEK293 tox inconclusive
COc1ccc(CCn2c(-c3ccco3)nc3nc4ccccc4nc32)cc1	GLP-1R inv ag inconclusive
Oc1ccccc1C1SC(c2ccccc2O)SC(c2ccccc2O)S1 (centres undefined)	GLP-1R inv ag 1.1µM, HEK293 tox inconclusive (no result: ClpP mod)
CCOC(=O)c1c(S(=O)(=O)NCC(=O)Nc2ccc(C)c(Cl)c2)c(C)n(C)c1C	none (no result: GLP-1R agonist)
N#C/C(=C\c1c(N2CCCCC2)nc2ccccn2c1=O)C(=O)NC1CCS(=O)(=O)C1 (centres undefined)	ClpP mod 4µM
CC1(C)C2CCC1(C)C(NC(=O)COC(=O)c1ccc(S(C)(=O)=O)c([N+](=O)[O-])c1)C2 (centres undefined)	none (no result: GLP-1R inv ag, HEK293 tox, GLP-1R agonist)
CC(C)Cc1nc(N2CCC(C(N)=O)CC2)c2nnn(Cc3ccccc3)c2n1	none
CCCCNC(=O)CSc1nc2cc3c(cc2c(=O)n1CCCCCC(=O)NCc1ccc(OC)cc1)OCO3	none (no result: GLP-1R agonist)
O=C(CP(=O)(c1ccccc1)c1ccccc1)Nc1nc2ccc(Cl)cc2s1	GLP-1R inv ag 11µM
Cc1ccc(S(=O)(=O)N2CCC(C(=O)NCCc3ccccn3)CC2)cc1	ClpP mod 22µM
CN(C1=C(N2CCOCC2)C(=O)c2ccccc2C1=O)c1ccccc1	GLP-1R inv ag 10µM, HEK293 tox inconclusive
O=C(Nc1cccc(Cl)c1)C1CCCN(c2ncnc3c2nc2n3CCCCC2)C1 (centres undefined)	HEK293 tox inconclusive (no result: GLP-1R agonist)
CCOC(=O)CSc1nc(C)c2cc(OC)ccc2n1	ClpP mod 14.1µM
Cc1ccc2[nH]c(=O)c(CN(CCO)Cc3nnnn3Cc3ccccc3)cc2c1	none (no result: GLP-1R inv ag, HEK293 tox, GLP-1R agonist)
CN(C)c1cccc(C(=O)Nc2cccc(F)c2)c1	GLP-1R inv ag inconclusive
Cc1ccc(NC(=O)C2CC(=O)N(c3ccc4c5c(cccc35)CC4)C2)cc1 (centres undefined)	GLP-1R inv ag 10µM
CCCN(CC1CC1)C(=S)NC(=O)c1ccccc1C	GLP-1R inv ag inconclusive
COc1ccc(Cn2c(C(=O)O)c(CNC3CCCCC3)c3ccc(C)cc32)cc1	none (no result: GLP-1R agonist)
O=C(CNC(=O)c1ccc(Br)o1)NNC(=O)c1ccccc1	none
Cc1cc(=O)[nH]c2ccc(O)cc12	none (no result: GLP-1R inv ag, HEK293 tox, GLP-1R agonist)
CC(C)(C)OC(=O)NS(=O)(=O)NOCc1ccccc1	none (no result: GLP-1R inv ag, HEK293 tox, GLP-1R agonist)
CC1=NN(C(=O)c2ccccc2Br)C(O)(c2ccc(Cl)cc2)C1 (centres undefined)	GLP-1R inv ag 3.16µM
CCn1ccc2cc(S(=O)(=O)N3CCCN(C(=O)Nc4cccc(SC)c4)CC3)ccc21	GLP-1R inv ag inconclusive
CCc1ccc(NC(=O)CCc2nnc3n(C)c(=O)c4sccc4n23)cc1	none
CCOC(=O)c1cccc(NC(=O)[C@@H](c2ccccc2)N2Cc3ccccc3C2=O)c1	GLP-1R inv ag inconclusive
Cc1ccc(Nc2nc(CSc3nnc(-c4cccnc4)n3-c3ccccc3C)cs2)cc1	GLP-1R inv ag inconclusive, ClpP mod 28µM
Cc1ccc(CNC(=O)c2c[nH]c3ccc(S(=O)(=O)N4CCOCC4)cc3c2=O)cc1	ClpP mod 28µM
Cc1ccsc1/C=N/n1cnnc1	none (no result: ClpP mod)
CC1c2ccccc2SC(CCCN(C)C)c2ccccc21 (centres undefined)	GLP-1R inv ag 11.2µM
Cc1ccc(Nc2nc(NCc3ccco3)nc3nccnc23)cc1C	none (no result: GLP-1R inv ag, HEK293 tox, GLP-1R agonist)
Cc1cc(N)ccc1N1CCCC1	none
